# Source: PubChem
# Pf growth 48h: P. falciparum growth inhibition at 48 hours (one generation); P. falciparum luciferase growth in erythrocytes, 48 h; Potency, µM (series often up to 28.7 µM), inactives show at the top dose activity change, negative = inhibition, usual class: inhibitors; 5.9% of 310,000 active; note: potency is the fitted concentration of half-maximal effect; % is set by controls: 0 for no effect and ±100 for the full control effect
#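 First compound was added to culture medium, then infected red cells at 0.1% parasitemia and 2% hematocrit (final). After incubation at 37 C under 5% CO2, luciferase detection reagent was dispensed and light output recorded.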
# Pf growth 96h: P. falciparum growth inhibition at 96 hour, primary screen for plastid delayed-death inhibitors. P. falciparum luciferase reporter growth, 96 h. Potency, µM (series often up to 28.7 µM), for inactives: top-dose activity change, negative = inhibition, hits mostly inhibitors. 6.9% of 320,000 active. AID 504834; note: potency is the fitted concentration of half-maximal effect; % is set by controls: 0 for no effect and ±100 for the full control effect
#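 Compounds incubated with erythrocytes infected by luciferase-expressing P. falciparum (2% hematocrit, 0.05% parasitemia final) for 96 hours, 37 C in 5% CO2. Growth inhibition scored as decreased luciferase luminescence.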
# Shiga inhibitor: blocks Shiga toxin action in Vero cells | Vero cells, Shiga toxin protein synthesis inhibition reporter | inhibition, % at 38.7 µM | 9.2% of 290,000 active | AID 2315; in the data active = inhibition mostly above about 28%, no sharp cut-off; inactive = mostly below about 43%; note: 0% is about no effect
# Cycloheximide cs: counter-screen for Shiga toxin inhibitors: cycloheximide protein synthesis inhibition; AID 2314; cell reporter, cycloheximide protein synthesis inhibition counterscreen; max response, %; 12% of 300,000 active; in the data active = max response mostly above about 13%, no sharp cut-off; inactive = mostly below about 14%; note: read at 38.3 µM for the half of the compounds with a filed dose; 0% is about no effect
# The depositor's hits bear a star; ? = inconclusive; / = no result shown; [ ] = another dose, or the depositor's remark. Only some compounds are listed: those with a hit (about 21% of all), similar ones and a draw of the others. Unless noted, calls come from the whole dose curve; as a rule, active = well fitted inhibition curve with a large enough effect; inconclusive = small, poorly fitted or top-dose-only effect, or another doubt; inactive = no such curve, though single readings can be large or run the other way.
SMILES,Pf growth 48h,Pf growth 96h,Shiga inhibitor,Cycloheximide cs
COc1ccc(-c2noc(CCC(=O)Nc3cccc(C)c3)n2)cc1,20%,?,100*,27*
O=c1cc(CN2CCN(c3ccccc3)CC2)c2c(ccc3ccccc32)o1,13µM*,10µM*,-5,-2
CCN(CC)CCNCc1nc2ccccc2c(=O)n1-c1ccc(F)cc1,13%,75%,-6,-4
CC(C)(C)C(=O)Nc1cc(NC(=O)C(C)(C)C)cc(C(=O)NNC(=O)c2ccncc2)c1,26%,-1%,-5,-2
CN(CC(=O)Nc1cccc(F)c1)C(=O)c1ccc(-c2cccc(C(F)(F)F)c2)o1,0.33µM*,0.12µM*,/,/
Cc1ccc(-c2cc(C(F)F)n3ncc(C(=O)N4CCN5CCCC5C4)c3n2)cc1 (configuration not stated),12µM*,/,-9,-3
COC(=O)C1=C(N)OC(C)=C(C(C)=O)C12C(=O)N(C)c1ccccc12 (configuration not stated),6%,8.3µM*,-16,-8
CCc1nnc(NC(=O)c2ccc(Br)c(S(=O)(=O)N3CCOCC3)c2)s1,-6%,3%,-3,1
Cn1c2ccccc2c2cnn(CC(=O)O)c(=O)c21,13%,-8%,28,-3
Cc1[nH]cnc1CSCc1ccc(Cl)cc1,?,?,73*,23*
COc1ccc(NC(=O)O/N=C/c2ccc(N(C)C)cc2)cc1,12%,10%,57*,33*
CCOC(=O)c1ccc(NC(=O)C2CCCO2)cc1 (configuration not stated),62%,-2%,55*,32*
Cc1nc(Nc2ccccc2)sc1-c1ccccc1,122%,-38%,88*,35*
C/C(=N\Nc1cc(C)nc(-c2ccccc2)n1)c1cccc([N+](=O)[O-])c1,12µM*,0.41µM*,1,5
CC(C)c1ccc(S(=O)(=O)N2CCN(C(=O)C3CCCC3)CC2)cc1,5%,-19%,-6,-2
CC(=O)c1cc2ccccc2oc1=O,8%,-16%,/,/
Oc1cccc2nc3ccccc3nc12,?,12µM*,44,21*
Cc1[nH]nc2c1C(c1ccsc1)C1=C(CC(C)(C)CC1=O)N2 (configuration not stated),?,?,17,-3
Cc1oc2c(Cl)c(Cl)c(O)c(CN(C)C)c2c1C(=O)c1ccc(Cl)cc1,?,103%,-7,-2
CCOc1ccc(/C=C/c2[nH]c(=O)[nH]c(=O)c2[N+](=O)[O-])cc1,-3%,166%,/,-3
Cc1ccc(S(=O)(=O)N2[C@@H](c3ccc(F)cc3)C(C(=O)O)=CC[C@H]2c2ccc3c(c2)OCO3)cc1,?,12µM*,/,/
O=c1cc(CSc2nnc(-c3cccnc3)n2-c2ccccc2F)nc2sccn12,-12%,9%,-9,-4
Cc1ccc2nc(NC(=O)CSc3nc4ccccc4o3)sc2c1,/,?,26,17
COc1ccc(NC(=O)CSCC(=O)NC2(C)CCS(=O)(=O)C2)cc1 (configuration not stated),0%,-3%,-12,-4
Nc1c(Cl)cc(C2=NCCn3c2c2ccc([N+](=O)[O-])cc2[n+]3[O-])cc1Cl,13µM*,?,/,/
SMILES,Pf growth 48h,Pf growth 96h,Shiga inhibitor,Cycloheximide cs
CCOc1ccc(-c2n[nH]c(C)c2-c2ccccc2OC)c(O)c1,3.3µM*,-28%,-10,-1
CN(C)[C@@H]1C(=O)C(C(=O)NCN2CCCC2)=C(O)[C@@]2(O)C(=O)C3=C(O)c4c(O)cccc4[C@@](C)(O)C3CC12 (some centres not stated),-4%,-6%,-6,-2
Cc1cc(C)c(NC(=O)C2CC3CCC2C3)c(C)c1 (configuration not stated),10µM*,25%,33,15*
CC12CC(NC(=O)N1c1cccc(C(=O)N3CCCCC3)c1)c1ccccc1O2 (configuration not stated),1%,?,-14,-1
Cc1ccc(N(C(=O)c2snc(C(N)=O)c2N)C(C(=O)NCC2CCCO2)c2ccc(C)o2)c(C)c1 (configuration not stated),?,?,-20,4
COc1cccc(/C=N/n2c(=O)[nH]c3ccccc32)c1OC,64%,24%,42*,38*
O=C(CN1C(=O)c2ccccc2C1=O)NC1CCC(O)CC1 (configuration not stated),21%,9%,/,/
COCCCNC(=O)c1ccc(-c2csc(C)n2)cc1,361%,-13%,90*,38*
COc1ccccc1CCNC(=O)C1CCC(=O)N(C2CCCCCC2)C1 (configuration not stated),-14%,?,-8,-2
COc1ccc(-c2nc(-c3ccc(Br)o3)no2)cc1OC,75%,?,35*,19*
CCOc1ccc(S(=O)(=O)N2CCOCC2)cc1NC(=O)CSCc1c(C)noc1C,?,-15%,/,/
O=C(Nc1cccc(C(=O)O)c1)/C(=C/c1ccc2c(c1)OCO2)NC(=O)c1cccc(Br)c1,70%,-14%,-4,-1
Cc1ccc(C(C)C)c(OCC(=O)N2CCN(Cc3nc4cc([N+](=O)[O-])ccc4n3C)CC2)c1,-7%,12µM*,-1,-2
